Source: PubChem BioAssay AID1159580 (chemical genetic matrix, 2015)
The campaign covered roughly 5,500 compounds. About 2,000 (36%) were called active. Inconclusive results (about 18%) are left out. Cut-off read from the data, not from the text of the source: active = normalized growth mostly below about 0.91 (no sharp cut-off); inconclusive = no clear call, values can overlap the other calls; inactive = mostly above about 0.92. This is one part of the list.

Assay: chemical genetic growth profiling, strain panel (AID 1159580);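 note: tested at 20 µM; growth read once vehicle control cultures reached saturation at 30 °C; 1 = growth at the plate median or of vehicle wells; lower values mean less growth of the strain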
Conditions: growth OD
[1] = S. cerevisiae deletion strains, locus YAL013W, strain DEP1, hits give low values
[2] = S. cerevisiae deletion strains, locus YBR229C, strain ROT2, hits give low values
[3] = S. cerevisiae deletion strains, locus YDL101C, strain DUN1, hits give low values
[4] = S. cerevisiae deletion strains, locus YDR150W, strain NUM1, hits give low values
[5] = S. cerevisiae deletion strains, locus YEL061C, strain CIN8, hits give low values
[6] = S. cerevisiae deletion strains, locus YHR030C, strain SLT2, hits give low values
[7] = S. cerevisiae deletion strains, locus YJR043C, strain POL32, hits give low values
[8] = S. cerevisiae deletion strains, locus YJR075W, strain HOC1, hits give low values
[9] = S. cerevisiae deletion strains, locus YLR039C, strain RIC1, hits give low values
[10] = S. cerevisiae deletion strains, locus YLR262C, strain YPT6, hits give low values
[11] = S. cerevisiae deletion strains, locus YMR307W, strain GAS1, hits give low values
[12] = S. cerevisiae deletion strains, locus YNL322C, strain KRE1, hits give low values
[13] = S. cerevisiae deletion strains, locus YPL055C, strain LGE1, hits give low values

Measured: normalized growth

CC(=O)OC1CC(O)C(C)(C)C2CC(=O)C3(C)C(CCC4(C)C(c5ccoc5)OC(=O)C5OC543)C12C (configuration not stated)
inactive: [1] 0.996 | S. cerevisiae deletion strains, locus YBR021W, strain FUR4, hits give low values 0.947 | [2] 0.994 | S. cerevisiae deletion strains, locus YCL029C, strain bik1, hits give low values 0.987 | S. cerevisiae deletion strains, locus YDL035C, strain GPR1, hits give low values 0.988 | S. cerevisiae deletion strains, locus YDL074C, strain BRE1, hits give low values 0.945 | [3] 0.992 | S. cerevisiae deletion strains, locus YDL134C, strain PPH21, hits give low values 1.02 | S. cerevisiae deletion strains, locus YDL185W, strain tfp1, hits give low values 0.995 | S. cerevisiae deletion strains, locus YDL192W, strain arf1, hits give low values 0.971 | S. cerevisiae deletion strains, locus YDR101C, strain arx1, hits give low values 0.974 | [4] 1.01 | S. cerevisiae deletion strains, locus YDR162C, strain NBP2, hits give low values 1.01 | S. cerevisiae deletion strains, locus YDR318W, strain mcm21, hits give low values 1.01 | S. cerevisiae deletion strains, locus YDR388W, hits give low values 0.998 | S. cerevisiae deletion strains, locus YDR502C, strain sam2, hits give low values 0.991 | [5] 1 | S. cerevisiae deletion strains, locus YER110C, hits give low values 0.985 | S. cerevisiae deletion strains, locus YER155C, strain BEM2, hits give low values 0.992 | S. cerevisiae deletion strains, locus YER167W, strain BCK2, hits give low values 0.996 | S. cerevisiae deletion strains, locus YGL078C, strain dbp3, hits give low values 0.968 | S. cerevisiae deletion strains, locus YGL086W, strain mad1, hits give low values 0.978 | S. cerevisiae deletion strains, locus YGL248W, strain PDE1, hits give low values 1.01 | S. cerevisiae deletion strains, locus YGR135W, strain pre9, hits give low values 1.02 | S. cerevisiae deletion strains, locus YGR229C, strain SMI1, hits give low values 0.998 | S. cerevisiae deletion strains, locus YGR252W, strain gcn5, hits give low values 1.04 | [6] 0.995 | S. cerevisiae deletion strains, locus YHR079C, strain IRE1 (second series), hits give low values 0.988 | S. cerevisiae deletion strains, locus YHR094C, strain hxt1, hits give low values 0.989 | S. cerevisiae deletion strains, locus YHR129C, strain ARP1, hits give low values 0.99 | S. cerevisiae deletion strains, locus YHR200W, strain rpn10, hits give low values 1.01 | S. cerevisiae deletion strains, locus YIL066C, strain RNR3, hits give low values 1.01 | S. cerevisiae deletion strains, locus YIL073C, strain SPO22, hits give low values 1.06 | S. cerevisiae deletion strains, locus YIL125W, strain kgd1, hits give low values 0.997 | S. cerevisiae deletion strains, locus YIR030C, strain dcg1, hits give low values 0.992 | S. cerevisiae deletion strains, locus YJL095W, strain BCK1, hits give low values 1.03 | S. cerevisiae deletion strains, locus YJL134W, strain LCB3, hits give low values 0.988 | S. cerevisiae deletion strains, locus YJL168C, strain set2, hits give low values 0.995 | S. cerevisiae deletion strains, locus YJL187C, strain SWE1 (second series), hits give low values 0.996 | [7] 0.989 | [8] 1.01 | S. cerevisiae deletion strains, locus YKL009W, strain mrt4, hits give low values 0.931 | S. cerevisiae deletion strains, locus YKL068W, hits give low values 0.996 | S. cerevisiae deletion strains, locus YKL085W, strain MDH1 (second series), hits give low values 0.999 | S. cerevisiae deletion strains, locus YKL085W, strain MDH1, hits give low values 0.999 | S. cerevisiae deletion strains, locus YKR001C, strain vps1, hits give low values 1 | [9] 0.995 | S. cerevisiae deletion strains, locus YLR058C, strain SHM2, hits give low values 1 | S. cerevisiae deletion strains, locus YLR102C, strain apc9, hits give low values 0.996 | [10] 1.02 | S. cerevisiae deletion strains, locus YLR268W, strain sec22, hits give low values 0.96 | S. cerevisiae deletion strains, locus YLR330W, strain CHS5, hits give low values 1.01 | S. cerevisiae deletion strains, locus YLR342W, strain FKS1 (second series), hits give low values 1.01 | S. cerevisiae deletion strains, locus YLR371W, strain rom2, hits give low values 0.99 | S. cerevisiae deletion strains, locus YLR418C, strain cdc73, hits give low values 0.999 | S. cerevisiae deletion strains, locus YML016C, strain PPZ1, hits give low values 0.985 | S. cerevisiae deletion strains, locus YML032C, strain rad52, hits give low values 1.03 | S. cerevisiae deletion strains, locus YML124C, strain tub3, hits give low values 1 | S. cerevisiae deletion strains, locus YMR078C, strain ctf18, hits give low values 0.988 | S. cerevisiae deletion strains, locus YMR223W, strain ubp8, hits give low values 1.01 | [11] 0.971 | S. cerevisiae deletion strains, locus YNL067W, strain RPL9B, hits give low values 1.01 | S. cerevisiae deletion strains, locus YNL233W, strain BNI4, hits give low values 0.987 | S. cerevisiae deletion strains, locus YNL250W, strain rad50, hits give low values 0.989 | S. cerevisiae deletion strains, locus YNL271C, strain bni1, hits give low values 0.983 | S. cerevisiae deletion strains, locus YNL298W, strain CLA4, hits give low values 0.968 | S. cerevisiae deletion strains, locus YNL307C, strain MCK1, hits give low values 0.98 | [12] 0.999 | S. cerevisiae deletion strains, locus YNR052C, strain pop2, hits give low values 0.996 | S. cerevisiae deletion strains, locus YOL006C, strain TOP1, hits give low values 0.972 | S. cerevisiae deletion strains, locus YOL012C, strain htz1 0.734 | S. cerevisiae deletion strains, locus YOL147C, strain pex11, hits give low values 0.989 | S. cerevisiae deletion strains, locus YOR061W, strain CKA2, hits give low values 0.991 | S. cerevisiae deletion strains, locus YOR069W, strain VPS5, hits give low values 0.985 | S. cerevisiae deletion strains, locus YOR136W, strain idh2, hits give low values 0.966 | S. cerevisiae deletion strains, locus YOR144C, strain elg1, hits give low values 0.996 | S. cerevisiae deletion strains, locus YOR184W, strain ser1, hits give low values 0.982 | S. cerevisiae deletion strains, locus YOR316C, strain cot1, hits give low values 0.992 | [13] 0.999 | S. cerevisiae deletion strains, locus YPR119W, strain clb2, hits give low values 0.992 | S. cerevisiae deletion strains, locus YPR141C, strain kar3, hits give low values 0.987 | S. cerevisiae deletion strains, locus YPR163C, strain tif3, hits give low values 1 | S. cerevisiae deletion strains, locus YPR167C, strain met16, hits give low values 0.985 | S. cerevisiae deletion strains, strain wtn01, hits give low values 0.958 | S. cerevisiae strains, strain wild type, hits give low values 1

N#Cc1cccc(CSC2=NCN(C3CC3)CN2)c1
inactive: [1] 1 | [2] 1.01 | [3] 0.98 | [4] 0.934 | [5] 1.02 | S. cerevisiae deletion strains, locus YGR078C, strain PAC10, hits give low values 0.996 | [6] 1 | S. cerevisiae deletion strains, locus YHR087W, strain rtc3, hits give low values 1.03 | S. cerevisiae deletion strains, locus YJL187C, strain SWE1, hits give low values 1 | [7] 0.979 | [8] 0.989 | S. cerevisiae deletion strains, locus YKL190W, strain CNB1, hits give low values 1.01 | [9] 1.05 | S. cerevisiae deletion strains, locus YLR058C, strain SHM2 (second series), hits give low values 1.01 | S. cerevisiae deletion strains, locus YLR085C, strain ARP6, hits give low values 0.993 | [10] 1.04 | S. cerevisiae deletion strains, locus YML094W, strain GIM5, hits give low values 1.01 | S. cerevisiae deletion strains, locus YMR219W, strain ESC1, hits give low values 1.01 | S. cerevisiae deletion strains, locus YMR263W, strain SAP30, hits give low values 0.952 | [11] 0.978 | S. cerevisiae deletion strains, locus YNL153C, strain GIM3, hits give low values 0.997 | S. cerevisiae deletion strains, locus YNL298W, strain CLA4 (second series), hits give low values 1.02 | [12] 0.999 | S. cerevisiae deletion strains, locus YNR030W, strain Alg12, hits give low values 1.02 | [13] 0.886 | S. cerevisiae deletion strains, locus YPL241C, strain CIN2, hits give low values 1.01 | S. cerevisiae deletion strains, locus YPR135W, strain CTF4, hits give low values 1
